Reference: PubChem BioAssay

Assay: binders of probe aFSTL3 on microarray, primary screen, stem cell growth factor project, biochemical, small-molecule microarray, fluorescence 635/667 (AID 1064);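 note: measures binding of the biotinylated anti-FSTL3 antibody to printed compounds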
Conditions: higher = more signal

| Structure (SMILES) | composite z-score |
| --- | --- |
| C=CCC(OC(C)=O)[C@@H]1[C@@H](N(Cc2ccc(-c3ccccc3)cc2)C(=O)c2ccc(C)cc2)c2cc(OCCCO)ccc2N1C(=O)c1ccc2ccccc2n1 (stereo partly drawn) | -0.131 |
| C=CCC(OC(C)=O)[C@@H]1[C@@H](N(Cc2cc3ccccc3o2)C(=O)c2ccc(C)cc2)c2cc(OCCCO)ccc2N1C(=O)c1ccc(-c2ccccc2)cc1 (stereo partly drawn) | -0.292 |
| COCCCNC(=O)[C@@]1(Sc2ccc(C)cc2)CC(=O)N(Cc2ccccc2)[C@@H]1c1ccc(CO)cc1 | 0.178 |
| COc1ccc(C(=O)Nc2cccc(CN3C(=O)[C@@]4(O[C@@H](CCn5cc([C@H](O)c6ccccc6)nn5)[C@H]([Si](C)(C)c5ccc(OC)cc5)[C@H]4C)c4ccccc43)c2)cc1 | 0.395 |
| CN1C(=O)C2C=CC(C(O)c3ccccc3)N(NC(=O)OC(C)(C)C)C2C1=O (stereo not drawn) | -0.366 |
| [N-]=[N+]=NCc1ccccc1C[C@]1(C(=O)NCc2ccccc2)COC(c2ccc(OCCCO)cc2)=N1 | 0.0555 |
| C=CC[C@@]1(C(=O)NCCN2CCOCC2)N=C(c2ccc(OCCCO)cc2)O[C@@H]1c1ccccc1CN=[N+]=[N-] | 1 |
| C=CCOC(=O)[C@@H]1[C@H]2C(=O)O[C@H](c3ccccc3)[C@H](c3ccccc3)N2[C@H](c2ccc(OCCOC(=O)[C@H]3C[C@H]4C(=O)N[C@@H](CCCC[N+](C)(C)C)C(=O)N4[C@H]3c3cccc(OCCO)c3)cc2)[C@@]12C(=O)Nc1ccc(I)cc12 | -0.542 |
| COc1ccc([Si](C)(C)[C@H]2[C@H](CC(=O)N3Cc4ccccc4C[C@H]3CO)O[C@@]3(C(=O)N(Cc4cccc(I)c4)c4ccccc43)[C@@H]2C)cc1 | -0.0638 |
| C=CCCN(CC#C[C@H]1Oc2ccccc2S(=O)(=O)N2CCC[C@@H]12)S(=O)(=O)c1ccc(C)cc1 | -0.141 |
| C[n+]1ccc2ccc(O)cc2c1 | -0.201 |
| COc1ccc([Si](C)(C)[C@@H]2[C@@H](CCO)O[C@]3(C(=O)N(Cc4cccc(N5CCCCC5=O)c4)c4ccccc43)[C@H]2C)cc1 | -0.191 |
| Cc1ccc(N2C(=O)c3ccccc3[C@@H](C(=O)NC(C)C)[C@@H]2c2ccc(CO)cc2)nc1 | 0.675 |

Assay: binders from COS7 lysate, DM2A8 probe, primary screen, torsin A project, cell lysate, small-molecule microarray, fluorescence 635/667 (AID 1065)
Conditions: higher = more signal, COS7 lysate expressing mutant human TOR1A

| Structure (SMILES) | composite z-score |
| --- | --- |
| C=C(CCCC)/C(=C/C[C@H](OC(C)=O)c1ccc(CO)o1)c1cc(C(=O)OC)ccc1OC | -0.296 |
| CC(C)(C)OC(=O)CC[C@]1(C(=O)NCC(O)CO)N=C(c2ccc(OCCCO)cc2)O[C@H]1c1ccccc1CN=[N+]=[N-] (stereo partly drawn) | 2.46 |
| COC(=O)[C@@]1(Cc2ccc(OC)cc2)[C@H]2c3cc(C(=O)N(C)C)n(Cc4ccc(OC)c(OC)c4)c3C[C@H]2CN1C(=O)c1ccccc1 | 0.796 |
| [N-]=[N+]=NCc1ccccc1C[C@@]1(C(=O)NCc2ccccc2)N=C(c2ccc(OCCCO)cc2)O[C@@H]1c1ccccc1CN=[N+]=[N-] | 0.425 |
| [N-]=[N+]=NCc1ccccc1[C@H]1OC(c2ccc(OCCCO)cc2)=N[C@@]1(Cc1ccccc1)C(=O)O | 0.325 |
| NC(=O)NCC#Cc1ccc2c(c1)[C@]1(C(=O)N2)[C@H](C(=O)NC[C@H](O)c2ccccc2)[C@H]2C(=O)O[C@H](c3ccccc3)[C@H](c3ccccc3)N2[C@@H]1c1ccccc1OCCO | 0.0051 |
| C=C(C(=O)CC[C@H](OC(=O)c1cccnc1)c1ccccc1OCCO)C(C)C | 1.78 |
| COc1ccc([Si](C)(C)[C@@H]2[C@@H](CCO)O[C@]3(C(=O)N(Cc4ccc(N5C(=O)c6cccc7cccc5c67)cc4)c4ccccc43)[C@H]2C)cc1 | 0.23 |
| COc1ccc([Si](C)(C)[C@H]2[C@H](CCO)O[C@@]3(C(=O)N(Cc4ccccc4)c4ccc(N5C(=O)COc6ccccc65)cc43)[C@@H]2C)cc1 | -0.113 |
| O=C1C2C=CC(C(O)c3ccccn3)N(Nc3ccccc3F)C2C(=O)N1c1ccccc1 (stereo not drawn) | 0.135 |
| CN(C)CCCC[C@@H]1NC(=O)[C@@H]2C[C@H](C(=O)NCCCCCN)[C@H](c3ccc(O)cc3)N2C1=O | 0.137 |
| O=C(NCC(O)CO)[C@@]1(Cc2ccccc2)COC(c2ccc(OCCCO)cc2)=N1 (stereo partly drawn) | -0.0995 |
| CCOC(=O)N1C(c2ccc(OCCCO)cc2)=NC(C(=O)OC)N1C(=O)OCC (stereo not drawn) | 0.0754 |
| CO[C@H]1O[C@H](CO)[C@@H](OC(=O)Nc2cccc(F)c2)[C@H](OC(=O)Nc2ccccc2-c2ccccc2)[C@@H]1OC(=O)Nc1ccccc1-c1ccccc1 | 0.568 |
| O=C1OCC=C[C@H]2OC34C=CCN(c5ccc6ccccc6c5)C(=O)[C@H]3N(CCO)C(=O)[C@@H]4[C@@H]12 (stereo partly drawn) | -2.22 |
| COc1cc2c(cc1O)C(c1ccc(CN3CCCC3)cc1)N(Cc1sc3ccccc3c1Cl)CC2 (stereo not drawn) | -0.002 |
| O=C1OCC=C[C@H]2OC34C=CCN(c5ccc(Cl)cc5)C(=O)[C@H]3N(CCCO)C(=O)[C@@H]4[C@@H]12 (stereo partly drawn) | -0.38 |
| NC(=O)[C@@]1(CCS(=O)(=O)c2ccccc2)N=C(c2ccc(OCCCO)cc2)O[C@H]1c1ccccc1 | 1.54 |

| Structure (SMILES) | composite z-score |
| --- | --- |
| CC(=O)NCCCC[C@@H]1NC(=O)[C@@H]2C[C@H](C(=O)NCc3ccc(F)cc3)[C@H](c3ccc(O)cc3)N2C1=O | 0.798 |
| O=C1OCCC=C[C@H]2OC34C=CCN(c5ccc6ccccc6c5)C(=O)[C@H]3N(CCCCCCO)C(=O)[C@@H]4C12 (stereo partly drawn) | 0.79 |
| Cc1ccc(F)cc1S(=O)(=O)N[C@@H]1CCN(Cc2ccc(C(F)(F)F)cc2)C1 | 0.588 |
| CC(C)NC(=O)[C@@]1(c2ccc([N+](=O)[O-])cc2)CC(=O)N(C(C)C)[C@@H]1c1ccc(CO)cc1 | -0.0946 |
| C=CCC(OC(C)=O)[C@@H]1[C@@H](N(Cc2ccc(-c3ccccc3)cc2)C(=O)c2ccc(C)cc2)c2cc(OCCCO)ccc2N1C(=O)c1ccc2ccccc2n1 (stereo partly drawn) | 0.42 |
| C=CCC(OC(C)=O)[C@@H]1[C@@H](N(Cc2cc3ccccc3o2)C(=O)c2ccc(C)cc2)c2cc(OCCCO)ccc2N1C(=O)c1ccc(-c2ccccc2)cc1 (stereo partly drawn) | 0.195 |
| COCCCNC(=O)[C@@]1(Sc2ccc(C)cc2)CC(=O)N(Cc2ccccc2)[C@@H]1c1ccc(CO)cc1 | 0.685 |
| COc1ccc(C(=O)Nc2cccc(CN3C(=O)[C@@]4(O[C@@H](CCn5cc([C@H](O)c6ccccc6)nn5)[C@H]([Si](C)(C)c5ccc(OC)cc5)[C@H]4C)c4ccccc43)c2)cc1 | -0.559 |
| CN1C(=O)C2C=CC(C(O)c3ccccc3)N(NC(=O)OC(C)(C)C)C2C1=O (stereo not drawn) | 0.583 |
| [N-]=[N+]=NCc1ccccc1C[C@]1(C(=O)NCc2ccccc2)COC(c2ccc(OCCCO)cc2)=N1 | 0.808 |
| C=CC[C@@]1(C(=O)NCCN2CCOCC2)N=C(c2ccc(OCCCO)cc2)O[C@@H]1c1ccccc1CN=[N+]=[N-] | 0.812 |
| C=CCOC(=O)[C@@H]1[C@H]2C(=O)O[C@H](c3ccccc3)[C@H](c3ccccc3)N2[C@H](c2ccc(OCCOC(=O)[C@H]3C[C@H]4C(=O)N[C@@H](CCCC[N+](C)(C)C)C(=O)N4[C@H]3c3cccc(OCCO)c3)cc2)[C@@]12C(=O)Nc1ccc(I)cc12 | 0.391 |
| COc1ccc([Si](C)(C)[C@H]2[C@H](CC(=O)N3Cc4ccccc4C[C@H]3CO)O[C@@]3(C(=O)N(Cc4cccc(I)c4)c4ccccc43)[C@@H]2C)cc1 | 2.29 |
| C=CCCN(CC#C[C@H]1Oc2ccccc2S(=O)(=O)N2CCC[C@@H]12)S(=O)(=O)c1ccc(C)cc1 | -0.0385 |
| C[n+]1ccc2ccc(O)cc2c1 | 1.46 |
| COc1ccc([Si](C)(C)[C@@H]2[C@@H](CCO)O[C@]3(C(=O)N(Cc4cccc(N5CCCCC5=O)c4)c4ccccc43)[C@H]2C)cc1 | 0.692 |
| Cc1ccc(N2C(=O)c3ccccc3[C@@H](C(=O)NC(C)C)[C@@H]2c2ccc(CO)cc2)nc1 | -0.374 |
